The target of test [1] is Cellular tumor antigen p53 (Homo sapiens) (UniProt P04637). The test is described as follows: TOX21_p53_BLA_p5_ratio: Tox21 HCT-116 p53 Agonism Beta-lactamase Assay, Ratio, Phase 5 (AID 2283599). A digest of the protocol: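 Beta-lactamase reporter ratio (blue 460 nm over green 530 nm, 405 nm excitation) after 2 h CCF4-AM loading, in HCT-116 cells exposed 16 h at 37 C to compounds pinned at 217-fold dilution. Increases relative to DMSO baseline scored.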

The target is the same in test [2]. The test is described as follows: TOX21_p53_BLA_p4_ratio: Tox21 HCT-116 p53 Agonism Beta-lactamase Assay, Ratio, Phase 4 (AID 2283601). The method in brief:
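Signal is the blue/green (460nm/530nm) ratio of cleaved versus uncleaved CCF4-AM substrate, read after 2 h substrate loading. Cells were HCT116 carrying the p53-responsive beta-lactamase reporter, dosed 16 h at 37C, 5% CO2; CellTiter-Glo measured in parallel.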

Results filed as inconclusive are left out. Activity calls are given as the source filed them. Rule for the calls: active = hit-call score of the fitted dose curve at least 0.9, where 1 is the maximum; inconclusive = response in the unintended direction; inactive = score below 0.9.

Cellular tumor antigen p53 (Homo sapiens), sequence (P04637 whole entry, looked up): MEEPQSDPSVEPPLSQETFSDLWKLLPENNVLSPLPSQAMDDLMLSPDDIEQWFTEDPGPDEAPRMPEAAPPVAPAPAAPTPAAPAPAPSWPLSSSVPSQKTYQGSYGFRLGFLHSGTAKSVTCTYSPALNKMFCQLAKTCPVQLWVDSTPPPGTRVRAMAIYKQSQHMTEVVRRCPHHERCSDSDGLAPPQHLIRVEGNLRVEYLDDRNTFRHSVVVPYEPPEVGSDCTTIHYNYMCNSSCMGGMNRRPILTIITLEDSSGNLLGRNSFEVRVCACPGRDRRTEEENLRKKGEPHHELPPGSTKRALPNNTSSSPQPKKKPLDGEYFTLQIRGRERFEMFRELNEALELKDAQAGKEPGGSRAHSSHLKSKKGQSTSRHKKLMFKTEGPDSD

For the compound `ClC(Cl)C(Cl)Cl`, the result in test [1] and in test [2] was inactive.

The record behind these values is PubChem BioAssay (EPA / NIEHS).
